Laboratory results: PubChem BioAssay (NCI)
The panel holds about 83,000 compounds, 20% with a hit somewhere; the sample as a whole holds those more often.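 Step 1: grow cells in 96-well plates. Step 2: add test compound at a single concentration. Step 3: incubate 48 h. Step 4: record percent growth.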 Values without a mark were called inactive. Calls of active or inactive are those of the source. How the source made its calls: active means growth percent below 10; inactive means the rest.

Assays:
Assay in all cases: NCI-60 one-dose screen, 48 h (100 = growth as untreated, 0 = no growth, -100 = all killed)
HL-60(TB) leukemia = conditions: 10 µM unless noted
NCI-H226 lung = conditions: 10 µM
NCI-H322M lung = conditions: 10 µM
HOP-62 NSCLC = conditions: 10 µM
A549/ATCC NSCLC = conditions: 10 µM
786-0 renal = conditions: 10 µM
COLO 205 colon = conditions: 10 µM
DU-145 prostate = conditions: 10 µM
SF-268 CNS = conditions: 10 µM
SF-295 CNS = conditions: 10 µM
SF-539 CNS = conditions: 10 µM
HCT-15 colon = conditions: 10 µM
SNB-75 CNS = conditions: 10 µM
SNB-19 CNS = conditions: 10 µM
U251 CNS = conditions: 10 µM
PC-3 prostate = conditions: 10 µM
EKVX NSCLC = conditions: 10 µM
UO-31 renal = conditions: 10 µM
ACHN renal = conditions: 10 µM
CCRF-CEM leukemia = conditions: 10 µM

NS(=O)(=O)c1ccc(Nc2nc(SCc3ccccc3)nc3ccccc23)cc1
growth (HL-60(TB) leukemia): 60.5%

COc1cc(/C=C2\C(=O)Nc3ccccc32)ccc1OCc1ccc(F)cc1
growth (HL-60(TB) leukemia): 115%

CC(c1ccccc1)N1C(=O)/C(=C/c2csc(C#N)n2)SC1=S (stereo not drawn)
growth (HL-60(TB) leukemia): 4.32% (active)

COc1cc(-c2nc(SCc3ccc(C)cc3)[nH]c(=O)c2C#N)ccc1OCc1ccccc1
growth (HL-60(TB) leukemia): 137%

COc1ccccc1C(=O)CSc1nc(Nc2ccc(S(N)(=O)=O)cc2)c2ccccc2n1
growth (HL-60(TB) leukemia): 94.5%

C#C[C@]1(O)CC[C@H]2[C@@H]3CC=C4c5sc(N6CCN(C)CC6)nc5CC[C@]4(C)[C@H]3CC[C@@]21C
growth (HL-60(TB) leukemia): 6.2% (active)

CC1CCN(S(=O)(=O)c2ncsc2-c2ccccc2)CC1
growth (HL-60(TB) leukemia): 72.3%

COc1cc(OC)c(S(=O)(=O)N(CCCl)CCCl)cc1C(=O)/C=C/c1ccc(Cl)cc1
growth (NCI-H226 lung): 78.9%
growth (NCI-H322M lung): 71.9%
growth (HOP-62 NSCLC): 91.7%
growth (A549/ATCC NSCLC): 71.5%
growth (786-0 renal): 64.4%
growth (COLO 205 colon): 101%
growth (DU-145 prostate): 68.8%
growth (SF-268 CNS): 73.2%
growth (SF-295 CNS): 88.7%
growth (SF-539 CNS): 51.3%
growth (HCT-15 colon): 31.6%
growth (SNB-75 CNS): 37.8%
growth (SNB-19 CNS): 65.2%
growth (U251 CNS): 55.1%
growth (PC-3 prostate): 70.3%
growth (EKVX NSCLC): 85.5%
growth (UO-31 renal): 66.9%
growth (ACHN renal): 65.3%
growth (HL-60(TB) leukemia): 49.4%
growth (CCRF-CEM leukemia): 16.4%

COc1cccc(/C=C/C(=O)c2ccc(NC(=O)COc3cccc4cccnc34)cc2)c1
growth (HL-60(TB) leukemia): 80.5%
